We go through eight molecules from PubChem BioAssay (NCATS).

A short description of test [1]: qHTS for differential inhibitors of proliferation of Plasmodium falciparum line HB3 (AID 1886).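 Further: parasites grown with compound for 72 h before SYBR Green readout.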 Further: potency means the concentration at half of the fitted maximal effect. As to conditions: Potency: Plasmodium falciparum HB3 proliferation inhibition. Background: In qHTS, concentration-response curves come from the screen itself.
Test [2] in a line: qHTS Assay for Identification of Small Molecule Inducers of Hypoxia Response (AID 2120; active means well fitted curve in the direction sought with a large enough effect in the signal ratio, with a control signal flat, not every such curve was filed as active; the % refers to the signal ratio). In short, it runs like this:
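Induction of beta-lactamase reporter activity was measured in CellSensor HRE-bla ME-180 cells after 17 h compound treatment at 37 degrees C, using CCF4 substrate and the 460nm/530nm emission ratio to derive AC50 values.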

Test [3] concerns the target Ferritin light chain (Equus caballus) (UniProt P02791). Put plainly: qHTS Validation Assay for Identification of Novel General Anesthetics (AID 2323). Further: series mostly up to about 77 µM. In short, it runs like this:
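Competitive displacement of the profluorescent anesthetic 1-AMA (50% saturated, PBS) from 10 uM apoferritin, 10 min, room temperature. Activity is normalized 380/535 nm fluorescence; concentration-response fitted with a four-parameter Hill equation.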

The target in test [4] is ATP-dependent DNA helicase Q1 (Homo sapiens) (UniProt P46063). Put plainly: qHTS Validation Assay for Inhibitors of RecQ-Like Dna Helicase 1 (RECQ1) (AID 2353). Further: potency means the concentration at half of the fitted maximal effect. In short, it runs like this: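 50 nM RECQ1T1 preincubated 15 min with compound in Tris pH 8.0 buffer with MgCl2, DTT, Tween-20 and 2.5 ug/ml poly(dI-dC); started with 200 nM TAMRA/BHQ-2 forked duplex and 2 mM ATP. Unwinding read as fluorescence (525/598 nm), two reads 2 h apart.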
Sequence of ATP-dependent DNA helicase Q1 (Homo sapiens) (P46063 whole entry, looked up): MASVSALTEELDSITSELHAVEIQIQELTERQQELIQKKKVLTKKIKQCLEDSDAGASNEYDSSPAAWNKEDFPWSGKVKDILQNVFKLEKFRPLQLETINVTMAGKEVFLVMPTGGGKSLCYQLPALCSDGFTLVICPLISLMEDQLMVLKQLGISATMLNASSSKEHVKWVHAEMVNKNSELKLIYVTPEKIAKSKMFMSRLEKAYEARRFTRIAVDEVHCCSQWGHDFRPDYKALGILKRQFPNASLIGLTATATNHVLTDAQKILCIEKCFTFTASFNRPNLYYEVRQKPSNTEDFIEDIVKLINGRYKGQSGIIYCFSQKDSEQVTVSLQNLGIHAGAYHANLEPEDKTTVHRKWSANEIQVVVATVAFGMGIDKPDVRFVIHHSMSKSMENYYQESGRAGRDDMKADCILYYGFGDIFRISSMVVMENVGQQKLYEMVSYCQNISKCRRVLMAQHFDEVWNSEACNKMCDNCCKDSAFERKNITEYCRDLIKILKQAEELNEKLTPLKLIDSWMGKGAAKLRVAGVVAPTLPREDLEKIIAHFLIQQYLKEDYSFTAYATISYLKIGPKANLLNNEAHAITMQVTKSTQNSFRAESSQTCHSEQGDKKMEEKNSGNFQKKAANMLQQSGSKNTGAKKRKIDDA

Test [5] concerns the target RecQ-like DNA helicase BLM (Homo sapiens) (UniProt P54132). As to the kind of experiment: qHTS Validation Assay for Inhibitors of Bloom's syndrome helicase (BLM) (AID 2364). In short, it runs like this:
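50 nM BLM preincubated 15 min at room temperature with compound in pH 8.0 Tris buffer containing 2.5 ug/ml poly(dI-dC); started with 200 nM TAMRA/BHQ-2 forked duplex and 2 mM ATP (final). Unwinding read as TAMRA fluorescence increase, two reads 2 h apart.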

A short description of test [6]: Cytometric Cell-Based qHTS for Inhibitors of the mTORC1 Signaling Pathway in MEF (Tsc2-/-, p53-/-) Cells (AID 2660).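 Further: percent of cells above a phospho-rpS6 to PI ratio cutoff in each well; series mostly up to about 38 µM.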 In short, it runs like this:
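Immunofluorescence qHTS of rpS6 Ser235/236 phosphorylation: MEFs (Tsc2-/-, p53-/-) treated 24 h, 37 C, in DMEM + 10% FBS. Alexa-488 signal normalized to PI count, referenced to rapamycin (7.5 nM) and DMSO; PI cell number recorded for viability.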

A short description of test [7]: High Content Imaging Cell-Based qHTS for Inhibitors of the mTORC1 Signaling Pathway in MEF (Tsc2-/-, p53-/-) Cells (AID 2666). In short, it runs like this: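 Phospho-rpS6 (Ser235/236) immunofluorescence, normalized and scored as % positive cells using rapamycin and DMSO controls, was read in empty-vector Tsc2-/-, p53-/- MEFs after 24 h compound exposure at 37 C; propidium iodide counted cells.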

Test [8] is described as follows: High Content Imaging Cell-Based qHTS for Inhibitors of the mTORC1 Signaling Pathway in MEF Cells (AID 2667).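 Further: Tsc2-/- p53-/- MEFs stably re-expressing wild-type Tsc2 exposed 24 h; series mostly up to about 38 µM.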 In short, it runs like this:
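WT MEFs (Tsc2-/-, p53-/- re-expressing Tsc2), in DMEM + 10% FBS, were treated with compound for 24 h at 37 C. Cells were then fixed and stained for phospho-rpS6 Ser235/236 with propidium iodide as cell count. Values are % positive cells, with thresholds set against rapamycin-treated cells.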

Test [9] can be described thus: Cytometry Cell-Based qHTS for Inhibitors of the mTORC1 Signaling Pathway in MEF cells (AID 2668).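 Further: Tsc2-/- p53-/- mouse embryonic fibroblasts stably re-expressing wild-type Tsc2; percent cells positive for phospho-rpS6 Ser235/236 relative to propidium iodide stain; series mostly up to about 38 µM.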 In short, it runs like this: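 Phospho-rpS6 (Ser235/236) immunofluorescence over PI signal, scored as % positive cells using thresholds from 7.5 nM rapamycin and DMSO wells, after 24 h compound exposure of WT-Tsc2-rescued Tsc2-/-, p53-/- MEFs. PI cell count recorded for viability.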

A short description of test [10]: Validation screen for small molecules that induce DNA re-replication in MCF 10A normal breast cells (AID 463097). Further: nearly all actives have a fitted effect of over 60% in size. In short, it runs like this:
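Read-out is Hoechst total nuclear intensity by fluorescence scanning imager, flagging increased high-DNA-content nuclei. Compounds were incubated with MCF 10A cells for 48 hr (37 C, 5% CO2) before 40 min staining.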

Test [11] addresses Ubiquitin carboxyl-terminal hydrolase 2 (Homo sapiens) (UniProt O75604). As to the kind of experiment: qHTS Validation Assay for Inhibitors of Ubiquitin-specific Protease USP2a Using CHOP2 as the Reporter (AID 463106). In short, it runs like this:
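USP2 core (10 nM final) was preincubated with compound 30 min at RT in pH 8.0 Tris/CaCl2/beta-ME/CHAPS buffer. Ub-CHOP2 and reporter substrate (25 nM final each) were then added, with fluorescence (Ex 485/Em 531) read after 60 min. Data were normalized to NEM full inhibition and fitted to concentration-response curves.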

Test [12] deals with DNA polymerase III PolC-type (Bacillus subtilis (strain 168)) (UniProt P13267). As to the kind of experiment: qHTS Validation Assay for the Inhibitors of DNA Replication in Gram-Positive Bacteria (AID 485295).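 Further: reconstituted holoenzyme with PolC plus beta clamp SSB and primase; PicoGreen fluorescence of double-stranded DNA made on primed circular M13 template; series mostly up to about 57 µM.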 In short, it runs like this: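 Double-stranded DNA product detected by PicoGreen fluorescence after EDTA quench. Compound incubated with B. subtilis holoenzyme (PolC, beta subunit, SSB, primase) before substrate addition; primed replication of M13Gori with dNTPs and NTPs at room temperature; DMSO defines 0% inhibition.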
Sequence of DNA polymerase III PolC-type (Bacillus subtilis (strain 168)) (P13267 whole entry, looked up): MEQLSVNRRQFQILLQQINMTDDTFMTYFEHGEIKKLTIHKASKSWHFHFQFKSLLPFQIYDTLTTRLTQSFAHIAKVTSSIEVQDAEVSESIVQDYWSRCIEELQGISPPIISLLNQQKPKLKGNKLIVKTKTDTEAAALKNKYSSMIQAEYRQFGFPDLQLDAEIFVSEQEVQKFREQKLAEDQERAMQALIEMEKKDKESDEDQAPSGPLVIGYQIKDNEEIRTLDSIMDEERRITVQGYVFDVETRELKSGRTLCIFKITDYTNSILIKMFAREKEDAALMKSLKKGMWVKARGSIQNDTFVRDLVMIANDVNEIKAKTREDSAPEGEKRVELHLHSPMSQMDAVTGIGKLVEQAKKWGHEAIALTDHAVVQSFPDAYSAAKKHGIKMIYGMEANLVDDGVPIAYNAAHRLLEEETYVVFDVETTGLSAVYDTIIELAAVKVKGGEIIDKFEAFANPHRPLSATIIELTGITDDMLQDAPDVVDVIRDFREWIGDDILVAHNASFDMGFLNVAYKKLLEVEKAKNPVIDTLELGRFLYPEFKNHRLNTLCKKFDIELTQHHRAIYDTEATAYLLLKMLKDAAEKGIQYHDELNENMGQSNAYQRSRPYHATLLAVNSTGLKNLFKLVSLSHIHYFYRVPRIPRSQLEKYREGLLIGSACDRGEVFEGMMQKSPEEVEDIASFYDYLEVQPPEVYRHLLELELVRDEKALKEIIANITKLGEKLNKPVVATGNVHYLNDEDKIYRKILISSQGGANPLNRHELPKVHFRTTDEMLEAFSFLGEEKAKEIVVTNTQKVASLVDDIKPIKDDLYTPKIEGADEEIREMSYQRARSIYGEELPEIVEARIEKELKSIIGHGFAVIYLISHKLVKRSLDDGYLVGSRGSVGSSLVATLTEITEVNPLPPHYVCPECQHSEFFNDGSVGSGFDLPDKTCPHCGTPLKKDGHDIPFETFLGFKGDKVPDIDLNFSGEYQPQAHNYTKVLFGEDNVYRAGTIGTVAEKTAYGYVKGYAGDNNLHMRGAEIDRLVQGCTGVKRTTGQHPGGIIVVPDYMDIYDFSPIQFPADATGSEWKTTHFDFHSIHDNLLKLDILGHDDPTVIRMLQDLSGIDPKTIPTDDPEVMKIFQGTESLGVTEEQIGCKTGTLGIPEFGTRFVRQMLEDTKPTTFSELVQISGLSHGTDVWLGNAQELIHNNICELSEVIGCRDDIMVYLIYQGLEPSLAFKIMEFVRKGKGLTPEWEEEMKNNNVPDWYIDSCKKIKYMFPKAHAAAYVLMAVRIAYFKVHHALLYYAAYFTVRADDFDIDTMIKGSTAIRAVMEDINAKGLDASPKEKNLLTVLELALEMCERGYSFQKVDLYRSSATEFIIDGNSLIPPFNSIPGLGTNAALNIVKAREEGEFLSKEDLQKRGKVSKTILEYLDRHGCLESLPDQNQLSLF

Test [13] has as its target Tumor susceptibility gene 101 protein (Homo sapiens) (UniProt Q99816). As to the kind of experiment: qHTS Validation Assay for Iinhibitors of HIV-1 Budding by Blocking the Interaction of PTAP/TSG101 (AID 485342; calls by dose curve). In short, it runs like this: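 Fluorescence polarization of 50 nM FITC-PTAP peptide bound to 10 uM Tsg101 binding domain was read after 20 min room-temperature incubation with compounds, in 10 mM HEPES pH 7.5, 0.15 M NaCl, 0.01% Tween 20.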

Test [14] is described as follows: qHTS Validation Assay to Find Inhibitors of Chronic Active B-Cell Receptor Signaling (AID 485345; active means well fitted curve in the direction sought with a large enough effect in the main read-out, with a control signal flat, not every such curve was filed as active). In short, it runs like this:
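TMD8 ABC-DLBCL cells stably carrying doxycycline-inducible IkappaBalpha–green luciferase fusion plus unfused red luciferase; compounds 46 uM to 3 nM, 4 h at 37C with doxycycline. Corrected green/red luminescence ratio normalized to 10 uM MG-132 and basal cell wells; curves fitted.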

The target of test [15] is Beta-2 adrenergic receptor (Homo sapiens) (UniProt P07550). As to the kind of experiment: qHTS validation assay of beta-arrestin-biased ligands of beta2-adrenergic receptor (AID 485366). In short, it runs like this:
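Arrestin-recruitment (Tango) reporter: ligand-bound beta2-AR recruits beta-arrestin, releasing tTA, which upregulates luciferase. Titrations of up to 46 microM incubated 18 hr at 37 degrees C before luminescent readout.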

The nature of test [16]: Quantitative high throughput screen for delayed death inhibitors of the malarial parasite plastid, 96 hour incubation (AID 488745). Further: nearly all actives have a fitted effect of over 70% in size. Further: potency means the concentration at half of the fitted maximal effect. In short, it runs like this:
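Growth of reporter-bearing P. falciparum in red cells is measured after 96 h with compound, covering two erythrocytic cycles. Luminescence from the integrated luciferase serves as the growth signal.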

The nature of test [17]: Quantitative high throughput screen for delayed death inhibitors of the malarial parasite plastid, 48 hour incubation (AID 488752). Further: nearly all actives have a fitted effect of over 65% in size. Further: potency means the concentration at half of the fitted maximal effect. In short, it runs like this: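 One parasite generation (48 h, 37 C, 5% CO2) of luciferase-reporter P. falciparum in erythrocytes is run with test compound; decreased luminescence indicates inhibited growth.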
For test [18], the target named is Thioredoxin reductase 1, cytoplasmic (Rattus norvegicus) (UniProt O89049). As to the kind of experiment: qHTS Assay for Substrates of Mammalian Selenoprotein Thioredoxin Reductase 1 (TrxR1) (AID 488772).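 Further: NADPH fluorescence in the first read after selenite addition and not the 8 min delta; series mostly up to about 57 µM; a drop in NADPH fluorescence below the no-compound background marks a TrxR1 substrate.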 In short, it runs like this: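 Quantitative HTS in Tris-HCl buffer at pH 7.5 with EDTA and Tween-20, using rat TrxR1, 400 uM NADPH and 400 uM selenite (final). A fall in initial NADPH fluorescence relative to background marked substrate behaviour.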
Sequence of Thioredoxin reductase 1, cytoplasmic (Rattus norvegicus) (O89049 whole entry, looked up): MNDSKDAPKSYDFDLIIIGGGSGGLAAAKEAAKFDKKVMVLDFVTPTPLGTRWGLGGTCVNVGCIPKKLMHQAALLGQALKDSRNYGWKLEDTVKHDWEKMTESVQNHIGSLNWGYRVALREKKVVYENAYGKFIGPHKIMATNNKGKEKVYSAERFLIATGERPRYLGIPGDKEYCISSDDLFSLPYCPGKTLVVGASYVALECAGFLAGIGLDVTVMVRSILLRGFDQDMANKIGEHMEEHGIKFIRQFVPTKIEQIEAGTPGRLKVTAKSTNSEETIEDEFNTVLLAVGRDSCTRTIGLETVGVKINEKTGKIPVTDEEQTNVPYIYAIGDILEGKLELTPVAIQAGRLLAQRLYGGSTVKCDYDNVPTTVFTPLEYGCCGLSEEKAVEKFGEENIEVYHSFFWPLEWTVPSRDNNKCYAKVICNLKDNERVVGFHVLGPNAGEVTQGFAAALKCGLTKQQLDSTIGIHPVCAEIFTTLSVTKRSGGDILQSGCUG

Test [19] in a line: qHTS Assay for Modulators of Human Peripheral Myelin Protein 22 (PMP22) Expression/Activity (AID 1967; active means well fitted curve in the direction sought with a large enough effect in the signal ratio; the % refers to the signal ratio). In short, it runs like this: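 Readout is the corrected green/red luminescence ratio after 24 h compound exposure, normalised to untreated cells (0%). Engineered MSC80 mouse Schwann cells express green luciferase from the mouse Pmp22 promoter and red luciferase from EF-alpha as internal control.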

Test [20] deals with ATP-dependent 6-phosphofructokinase (Trypanosoma brucei brucei) (UniProt O15648). Put plainly: qHTS Validation Assay to Find Inhibitors of T. brucei phosphofructokinase (AID 485368). The settings on record: outcome: dose series up to 57.5 µM. In short, it runs like this: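 Steps: substrate mix (0.5 mM F6P, 0.1 mM ATP, MgCl2, TEA pH 8.0); compound; 1.25 nM T. brucei PFK; 45 min RT; ATP depletion 10 min; ADP-to-ATP detection 10 min; luminescence read; curve fitting and classification.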

Structures are written as SMILES. Inconclusive results are not listed. Active and inactive are the calls of the source. Unless noted, the call rests on the fitted dose curve; in most records, active means well fitted curve in the direction sought with a large enough effect; inconclusive means small, poorly fitted or top-dose-only effect, or another doubt; inactive means no such curve, though single readings can be large; an effect the other way counts as inactive or inconclusive.

Sequence of Beta-2 adrenergic receptor (Homo sapiens) (P07550 whole entry, looked up): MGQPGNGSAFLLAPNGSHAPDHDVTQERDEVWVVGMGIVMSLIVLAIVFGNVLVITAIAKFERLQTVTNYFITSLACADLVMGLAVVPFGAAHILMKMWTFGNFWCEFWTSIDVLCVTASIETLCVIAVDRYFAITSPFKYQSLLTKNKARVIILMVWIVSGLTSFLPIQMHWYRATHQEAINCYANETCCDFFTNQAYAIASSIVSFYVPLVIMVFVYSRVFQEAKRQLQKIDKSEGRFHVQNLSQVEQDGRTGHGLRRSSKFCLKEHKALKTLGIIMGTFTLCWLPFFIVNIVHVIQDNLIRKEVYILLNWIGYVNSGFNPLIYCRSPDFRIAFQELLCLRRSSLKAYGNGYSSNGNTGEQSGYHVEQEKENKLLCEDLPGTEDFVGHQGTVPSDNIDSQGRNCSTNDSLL
Sequence of RecQ-like DNA helicase BLM (Homo sapiens) (P54132 whole entry, looked up): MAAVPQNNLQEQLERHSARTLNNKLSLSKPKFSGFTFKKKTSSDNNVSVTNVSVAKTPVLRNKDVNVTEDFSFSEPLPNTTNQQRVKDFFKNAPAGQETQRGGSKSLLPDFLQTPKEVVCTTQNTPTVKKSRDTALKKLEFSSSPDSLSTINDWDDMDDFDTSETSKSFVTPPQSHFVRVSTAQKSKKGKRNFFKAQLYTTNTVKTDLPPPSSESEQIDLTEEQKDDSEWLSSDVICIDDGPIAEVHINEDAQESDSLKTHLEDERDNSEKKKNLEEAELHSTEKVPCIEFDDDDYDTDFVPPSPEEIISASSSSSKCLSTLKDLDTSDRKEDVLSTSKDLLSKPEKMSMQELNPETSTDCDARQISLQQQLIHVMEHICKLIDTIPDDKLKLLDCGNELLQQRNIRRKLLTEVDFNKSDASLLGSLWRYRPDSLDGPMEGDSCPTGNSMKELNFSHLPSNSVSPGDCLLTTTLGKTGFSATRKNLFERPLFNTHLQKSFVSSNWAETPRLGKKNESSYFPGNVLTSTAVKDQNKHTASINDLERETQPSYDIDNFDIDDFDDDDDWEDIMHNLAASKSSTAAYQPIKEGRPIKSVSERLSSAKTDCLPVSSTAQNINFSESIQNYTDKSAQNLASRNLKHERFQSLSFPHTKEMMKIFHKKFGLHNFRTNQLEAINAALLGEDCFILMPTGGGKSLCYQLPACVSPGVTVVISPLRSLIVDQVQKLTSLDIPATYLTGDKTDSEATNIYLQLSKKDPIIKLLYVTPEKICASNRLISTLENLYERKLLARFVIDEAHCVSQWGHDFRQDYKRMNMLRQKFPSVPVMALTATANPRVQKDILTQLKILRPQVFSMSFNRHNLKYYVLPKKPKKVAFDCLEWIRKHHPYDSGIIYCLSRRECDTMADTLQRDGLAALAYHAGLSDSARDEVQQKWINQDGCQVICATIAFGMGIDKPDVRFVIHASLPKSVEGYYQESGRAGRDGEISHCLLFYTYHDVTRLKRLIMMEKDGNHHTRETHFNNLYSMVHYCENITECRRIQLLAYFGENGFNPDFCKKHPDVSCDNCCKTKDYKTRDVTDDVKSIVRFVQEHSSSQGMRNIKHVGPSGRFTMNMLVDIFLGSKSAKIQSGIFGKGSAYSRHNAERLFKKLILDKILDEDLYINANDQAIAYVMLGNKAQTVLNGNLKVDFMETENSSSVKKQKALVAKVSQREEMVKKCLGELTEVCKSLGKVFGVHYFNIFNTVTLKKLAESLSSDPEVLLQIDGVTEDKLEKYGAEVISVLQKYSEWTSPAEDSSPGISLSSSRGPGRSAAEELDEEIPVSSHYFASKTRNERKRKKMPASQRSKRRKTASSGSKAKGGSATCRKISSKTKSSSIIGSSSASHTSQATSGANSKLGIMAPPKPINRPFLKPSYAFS
Sequence of Ferritin light chain (Equus caballus) (P02791 2-175 limits assumed): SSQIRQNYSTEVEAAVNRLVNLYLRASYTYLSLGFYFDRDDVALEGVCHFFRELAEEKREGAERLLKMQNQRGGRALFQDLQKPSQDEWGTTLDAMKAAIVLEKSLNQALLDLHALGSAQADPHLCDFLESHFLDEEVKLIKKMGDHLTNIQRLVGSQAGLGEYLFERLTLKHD
Sequence of Tumor susceptibility gene 101 protein (Homo sapiens) (Q99816 whole entry, looked up, the tested form may be a part): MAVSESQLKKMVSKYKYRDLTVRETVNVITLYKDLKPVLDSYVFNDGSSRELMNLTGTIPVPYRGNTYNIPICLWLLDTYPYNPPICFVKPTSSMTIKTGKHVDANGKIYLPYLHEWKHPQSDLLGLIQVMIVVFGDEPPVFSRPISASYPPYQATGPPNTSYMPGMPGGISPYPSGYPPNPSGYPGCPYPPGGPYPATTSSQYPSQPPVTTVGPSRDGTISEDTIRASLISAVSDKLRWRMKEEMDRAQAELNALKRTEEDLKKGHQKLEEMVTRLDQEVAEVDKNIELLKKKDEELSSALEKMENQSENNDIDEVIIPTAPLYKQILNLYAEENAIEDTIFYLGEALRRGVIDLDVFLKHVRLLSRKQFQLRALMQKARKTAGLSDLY

With `CN=C(NC#N)NCCSCc1nc[nH]c1C`, the Potency entry in test [1], in test [4], in [5], in [7], in test [8] and in [9] was “inactive” throughout. Moreover, the Potency entry in test [10], in test [12], in [14], in [16] and in [17] was “inactive” in each case. The outcome in test [2], in [3], in test [6], in test [11], in [13] and in test [15] was inactive. In addition, in test [18], the result was inactive.
Turning to `CCN(CC)CC(=O)Nc1c(C)cccc1C`, the Potency entry in [1], in [4], in test [7], in test [8], in [9] and in [10] was “inactive” each time. The Potency result in test [12], in test [14], in test [16] and in test [17] was “inactive” throughout. For the same molecule, the call in test [19], in test [3], in test [6], in [11], in test [13] and in test [15] was inactive. The molecule was classed as inactive in [18].
Consider `COc1ccc(CCN(C)CCCC(C#N)(c2cc(OC)c(OC)c(OC)c2)C(C)C)cc1OC` (stereo unspecified), for which the Potency was 2.82 µM (active) in test [1], 11.7 µM (active) in [16] and 8.28 µM (active) in test [17]. Further, the molecule was classed as inactive in test [3], in test [6], in test [11], in [13], in test [15] and in test [20]. For the same molecule, the molecule was called inactive in test [18]. The Potency entry in [4], in [5], in test [7], in test [8], in [9] and in test [10] was “inactive” in each case. Besides, in test [12], the Potency entry was “inactive”.
`NS(=O)(=O)c1cc2c(cc1Cl)NC(C1CC3C=CC1C3)NS2(=O)=O` (stereo unspecified): the Potency result in test [1], in test [7], in test [8], in test [9], in test [10] and in [12] was “inactive” each time. For the same molecule, the Potency entry in test [14] and in [17] was “inactive” each time. The call in test [19], in test [6], in test [11], in [13], in test [15] and in test [18] was inactive. In test [4], the Potency was 11.2 µM (active).
Regarding `CC(=O)OCC1=C(C(=O)O)N2C(=O)[C@@H](NC(=O)Cc3cccs3)[C@H]2SC1`, the Potency result in test [1], in test [4], in [7], in [8], in [9] and in test [10] was “inactive” throughout. For the same molecule, the Potency entry in test [12], in [14], in test [16] and in test [17] was “inactive” in each case. Also, the molecule was called inactive in test [19], in test [3], in [6], in [11], in test [13] and in [15]. Besides, the molecule was called inactive in test [18].
On to `C=CCc1ccccc1OCC(O)CNC(C)C` (stereo unspecified), for which the Potency in test [1] was 11.2 µM (active). Further, the call in test [3], in test [6], in test [11], in test [13] and in [18] was inactive. In addition, the Potency entry in test [4], in test [5], in test [7], in test [8], in test [9] and in test [10] was “inactive” throughout. In addition, the Potency entry in test [12], in test [14] and in [17] was “inactive” in each case.
With `CC(=O)OC(C)C[N+](C)(C)C` (stereo unspecified), the Potency result in test [1], in test [7], in test [8], in test [9], in test [10] and in test [12] was “inactive” throughout. Also, the Potency result in test [14], in test [16] and in [17] was “inactive” each time. Besides, the outcome in test [19], in [3], in test [6], in test [11], in test [13] and in test [15] was inactive. Further, the call in test [18] was inactive.
`CN1CCN(CC(=O)N2c3ccccc3C(=O)Nc3cccnc32)CC1`: the Potency entry in test [1], in test [4], in test [5], in test [7], in test [8] and in test [9] was “inactive” in each case. Further, the Potency entry in test [12], in test [14], in test [16] and in test [17] was “inactive” throughout. For the same molecule, the molecule was called inactive in [3], in [6], in test [11], in test [13], in test [15] and in test [18].
